Inconclusive results are not listed. Activity calls are given as the source filed them. Unless noted, the call rests on the fitted dose curve; in most records, active means well fitted curve in the direction sought with a large enough effect in the repeat runs; inconclusive means weak or mixed curves; inactive means no such curve, though single readings can be large; an effect the other way counts as inactive or inconclusive.
Columns and labels:
[1] = qHTS assay to identify small molecule agonists of the estrogen receptor alpha (ER-alpha) signaling pathway in the presence of an antagonist - cell viability counter screen (AID 1259386);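 further: series mostly up to about 92 µM; cells exposed to compounds for 22 h at 37 °C before the viability read; nearly all actives have a fitted effect of over 30% in size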
In short: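 ICI-182,780 at 10.0nM final accompanies the compound titration (15 concentrations, 22hr, 37C) on VM7Luc4E2 cells. The CellTiter-Fluor fluorescence readout runs in the same wells as the luciferase assay.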

[2] = molecular target: Progesterone receptor (Homo sapiens) (UniProt P06401); assay: qHTS assay to identify small molecule agonists of the progesterone receptor (PR) signaling pathway (AID 1346784; calls by dose curve; further: nearly all actives have a fitted effect of over 30% in size)
Chain of Progesterone receptor (Homo sapiens) (P06401 whole entry, looked up): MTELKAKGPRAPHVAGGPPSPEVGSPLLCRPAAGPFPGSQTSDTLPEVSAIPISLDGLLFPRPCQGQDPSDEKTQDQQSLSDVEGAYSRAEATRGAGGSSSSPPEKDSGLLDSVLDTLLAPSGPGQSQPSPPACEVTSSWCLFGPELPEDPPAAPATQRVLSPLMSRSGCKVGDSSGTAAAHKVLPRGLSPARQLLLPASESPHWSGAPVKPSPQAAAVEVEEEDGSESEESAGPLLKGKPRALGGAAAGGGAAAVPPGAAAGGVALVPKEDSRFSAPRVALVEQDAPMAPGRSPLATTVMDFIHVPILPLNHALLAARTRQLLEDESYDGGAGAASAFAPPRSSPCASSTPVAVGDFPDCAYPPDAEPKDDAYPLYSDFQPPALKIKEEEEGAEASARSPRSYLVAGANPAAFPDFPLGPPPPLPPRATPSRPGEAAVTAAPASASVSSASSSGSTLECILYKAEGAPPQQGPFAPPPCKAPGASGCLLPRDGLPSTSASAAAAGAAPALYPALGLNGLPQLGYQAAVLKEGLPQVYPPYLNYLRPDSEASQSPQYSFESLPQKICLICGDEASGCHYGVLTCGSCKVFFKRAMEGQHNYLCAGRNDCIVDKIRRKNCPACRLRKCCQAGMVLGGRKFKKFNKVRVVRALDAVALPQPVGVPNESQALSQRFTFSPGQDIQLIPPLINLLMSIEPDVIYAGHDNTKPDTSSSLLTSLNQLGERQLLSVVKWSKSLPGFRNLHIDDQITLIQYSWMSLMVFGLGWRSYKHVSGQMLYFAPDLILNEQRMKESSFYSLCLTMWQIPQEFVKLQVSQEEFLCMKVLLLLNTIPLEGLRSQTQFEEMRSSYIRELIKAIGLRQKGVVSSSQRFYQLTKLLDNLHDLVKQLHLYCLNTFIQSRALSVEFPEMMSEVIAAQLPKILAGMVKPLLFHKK
In short: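 PR-UAS-bla HEK 293T cells (beta-lactamase reporter under UAS) in 2% charcoal-stripped FBS, dosed with 23 nL compound after 6 hr, incubated 16hr at 37C. LiveBLAzer B/G FRET substrate added, fluorescence read after 2 hours.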

[3] = qHTS assay to identify small molecule antagonists of the progesterone receptor (PR) signaling pathway - cell viability counter screen (AID 1346798); further: series mostly up to about 92 µM; nearly all actives have a fitted effect of over 50% in size
In short: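 PR-UAS-bla HEK293T cells, 3,000/well in 2% charcoal-stripped FBS medium, dosed with compounds plus R5020 agonist and incubated 16 h at 37C. Viability then measured in the same wells by CellTiter-Glo luminescence after 30 min at RT.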

[4] = qHTS assay to identify small molecule antagonists of the TGF-beta/Smad signaling pathway - cell viability counter screen (AID 1346824); further: nearly all actives have a fitted effect of over 50% in size
In short: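 Cytotoxicity counter-screen run in the same wells as the beta-lactamase Smad reporter read: CellTiter-Glo luminescence after 30 min at room temperature. HEK 293T SBE-bla cells had 5 hr compound exposure at 37 C with TGF-beta1 (0.25 ng/mL stock).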

[5] = molecular target: Thyrotropin-releasing hormone receptor (Homo sapiens) (UniProt P34981); assay: qHTS assay to identify small molecule agonists of the thyrotropin-releasing hormone receptor (TRHR) signaling pathway (AID 1346891; calls by dose curve; further: series mostly up to about 58 µM)
Chain of Thyrotropin-releasing hormone receptor (Homo sapiens) (P34981 whole entry, looked up): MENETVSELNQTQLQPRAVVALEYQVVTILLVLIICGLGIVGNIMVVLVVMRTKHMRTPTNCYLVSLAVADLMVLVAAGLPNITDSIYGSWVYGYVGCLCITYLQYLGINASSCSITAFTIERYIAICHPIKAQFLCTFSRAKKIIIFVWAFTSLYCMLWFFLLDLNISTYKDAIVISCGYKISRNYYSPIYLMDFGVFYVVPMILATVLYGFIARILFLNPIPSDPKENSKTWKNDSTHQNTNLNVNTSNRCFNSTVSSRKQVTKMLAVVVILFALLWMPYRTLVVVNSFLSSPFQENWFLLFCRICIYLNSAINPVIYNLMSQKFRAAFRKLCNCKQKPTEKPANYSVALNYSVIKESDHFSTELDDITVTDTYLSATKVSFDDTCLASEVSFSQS
In short: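 HEK293 cells expressing TRHR plated 18 h at 37 C/5% CO2, calcium dye-loaded 2 h at 37 C, then compound added (agonist mode); kinetic calcium fluorescence read 3 min at 1 s intervals; 15 concentrations in triplicate.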

[6] = Human pregnane X receptor (PXR) small molecule agonists, qHTS cell viability counter screen (AID 1346977); further: nearly all actives have a fitted effect of over 50% in size
In short: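 PXR-Luc HepG2 cells (2,000/well, 5% charcoal-stripped FBS) preincubated 5 hr, then exposed to compounds 24 hr at 37 C. Viability read in the same wells by CellTiter-Fluor fluorescence, reagent added at 23 hr, 1 hr incubation.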

[7] = Caspase-3/7 induction in HepG2 cells by small molecules, qHTS assay (AID 1346978); further: nearly all actives have a fitted effect of over 15% in size
In short: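 Caspase-3/7 induction was measured by Caspase-Glo 3/7 luminescence (30 min, room temperature) after a 17 hr compound exposure of wild-type HepG2 cells seeded at 2,000 per well and pre-incubated 5 hr.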

[8] = Caspase-3/7 induction in CHO-K1 cells by small molecules, qHTS cell viability counter screen (AID 1346979); further: nearly all actives have a fitted effect of over 35% in size; further: potency means the concentration at half of the fitted maximal effect
In short: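 Wild-type CHO-K1 cells (1,500/well) treated with compound after 5 h plating; after 16 h at 37C, viability read as CellTiter-Fluor fluorescence following 1 h reagent incubation, in the same wells as the caspase read.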

[9] = Caspase-3/7 induction in CHO-K1 cells by small molecules, qHTS assay (AID 1346980); further: nearly all actives have a fitted effect of over 15% in size
In short: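 Luminescent Caspase-Glo 3/7 read (30min, room temperature) quantified apoptosis induction. Cells were wild-type CHO-K1, treated with compound for 17hr at 37 C and 5% CO2.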

[10] = Caspase-3/7 induction in HepG2 cells by small molecules, qHTS cell viability counter screen (AID 1346981); further: series mostly up to about 92 µM; nearly all actives have a fitted effect of over 30% in size
In short: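 Multiplexed with the caspase-3/7 assay: HepG2 cells, 16 hr compound treatment, CellTiter-Fluor viability detection by fluorescence.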

[11] = molecular target: Acetylcholinesterase (Homo sapiens) (UniProt P22303); assay: Acetylcholinesterase (AChE) small molecule antagonists: colormetric cell-based qHTS assay (AID 1347395; calls by dose curve; further: nearly all actives have a fitted effect of over 30% in size; further: potency means the concentration at half of the fitted maximal effect)
Chain of Acetylcholinesterase (Homo sapiens) (P22303 whole entry, looked up): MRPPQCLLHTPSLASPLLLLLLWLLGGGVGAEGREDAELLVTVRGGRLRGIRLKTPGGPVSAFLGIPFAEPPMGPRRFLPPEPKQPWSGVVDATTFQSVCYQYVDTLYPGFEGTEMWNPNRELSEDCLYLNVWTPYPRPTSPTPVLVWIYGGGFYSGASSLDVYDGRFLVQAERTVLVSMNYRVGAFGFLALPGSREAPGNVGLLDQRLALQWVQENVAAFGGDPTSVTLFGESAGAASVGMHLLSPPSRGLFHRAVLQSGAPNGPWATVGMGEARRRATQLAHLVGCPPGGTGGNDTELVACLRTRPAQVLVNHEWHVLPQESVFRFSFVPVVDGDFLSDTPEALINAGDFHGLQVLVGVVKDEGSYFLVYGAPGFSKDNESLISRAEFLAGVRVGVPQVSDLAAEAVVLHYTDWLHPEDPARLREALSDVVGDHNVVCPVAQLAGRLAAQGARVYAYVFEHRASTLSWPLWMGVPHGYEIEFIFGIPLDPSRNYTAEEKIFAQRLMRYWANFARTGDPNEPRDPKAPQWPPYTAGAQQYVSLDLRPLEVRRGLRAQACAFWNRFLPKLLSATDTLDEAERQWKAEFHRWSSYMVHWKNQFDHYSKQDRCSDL
In short: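 SH-SY5Y cells attached overnight, exposed to compound 30 min at 37 C, then given DTNB/acetylthiocholine; after 90 min at 37 C, colorimetric thiocholine read gives cellular AChE activity.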

[12] = molecular target: Acetylcholinesterase (Homo sapiens) (UniProt P22303); assay: Acetylcholinesterase (AChE) small molecule antagonists: enzyme-based qHTS assay (AID 1347397; calls by dose curve; further: nearly all actives have a fitted effect of over 55% in size); settings: Potency: AChE enzyme activity inhibition
In short: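 rhAChE 50 mU/mL (dispensed) + cpd or DMSO, 30 min RT; add DTNB/acetylthiocholine cocktail, 10 min RT; colorimetric thiocholine readout. qHTS, 1536-well format.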

[13] = qHTS assay to identify small molecule agonists of the progesterone receptor (PR) signaling pathway - cell viability counter screen (AID 1346799; calls by dose curve; further: nearly all actives have a fitted effect of over 45% in size; further: potency means the concentration at half of the fitted maximal effect)
In short: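 Counter screen in the PR-UAS-bla HEK293T wells (2% charcoal-stripped FBS, 16 h compound exposure at 37 C) after the bla read. CellTiter-Glo added, 30 min at room temperature, luminescence read as cell viability.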

[14] = qHTS assay to identify small molecule agonists of the TGF-beta/Smad signaling pathway - cell viability counter screen (AID 1346829); further: top concentration of the series differs between compounds; nearly all actives have a fitted effect of over 45% in size
In short: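 Luminescence from CellTiter-Glo, read after a 30 min room-temperature incubation, gives cell viability of SBE-bla HEK 293T cells treated 5 hr with compounds at 37 C.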

[15] = molecular target: Thyrotropin-releasing hormone receptor (Homo sapiens) (UniProt P34981); assay: qHTS assay to identify small molecule antagonists of the thyrotropin-releasing hormone receptor (TRHR) signaling pathway (AID 1346877; active means well fitted inhibition curve with a large enough effect in the repeat runs, not every such curve was filed as active; further: series mostly up to about 51 µM)
In short: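 Screening used HEK293 cells engineered with TRHR, with a brief 5 min room-temperature compound exposure preceding addition of TRH to 1 nM. The read-out was kinetic calcium-dye fluorescence, concentration-response from 15 doses in triplicate.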

[16] = molecular target: Nuclear receptor subfamily 1 group I member 2 (Homo sapiens) (UniProt O75469); assay: Human pregnane X receptor (PXR) small molecule agonists, qHTS assay (AID 1346982); further: nearly all actives have a fitted effect of over 35% in size; further: potency means the concentration at half of the fitted maximal effect
Chain of Nuclear receptor subfamily 1 group I member 2 (Homo sapiens) (O75469 whole entry, looked up): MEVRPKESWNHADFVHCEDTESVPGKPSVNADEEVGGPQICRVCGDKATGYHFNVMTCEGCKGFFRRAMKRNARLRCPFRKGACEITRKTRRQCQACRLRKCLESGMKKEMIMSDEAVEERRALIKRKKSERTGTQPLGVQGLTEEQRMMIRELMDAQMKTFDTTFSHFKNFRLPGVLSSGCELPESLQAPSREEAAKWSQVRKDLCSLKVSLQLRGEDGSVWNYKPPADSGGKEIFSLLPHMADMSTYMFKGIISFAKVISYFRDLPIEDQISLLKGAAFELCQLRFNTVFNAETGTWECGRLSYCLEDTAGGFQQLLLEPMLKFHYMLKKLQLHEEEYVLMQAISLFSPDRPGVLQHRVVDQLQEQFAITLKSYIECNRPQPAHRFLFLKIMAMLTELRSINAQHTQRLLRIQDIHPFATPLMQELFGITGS
In short: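 We seeded PXR-Luc HepG2 cells in assay medium containing 5% charcoal-stripped FBS, added compounds 5 hr later, incubated 24 hr, and read luminescence with ONE-Glo reagent.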

[17] = qHTS assay to identify small molecule agonists of the TGF-beta/Smad signaling pathway (AID 1346859; active means well fitted activation curve with a large enough effect in the signal ratio in the repeat runs, not every such curve was filed as active; the % refers to the signal ratio; further: series mostly up to about 77 µM)
In short: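 SBE-bla HEK293T cells plated overnight, then compound exposure for 5 h at 37 C. Beta-lactamase reporter read with LiveBLAzer B/G FRET substrate after 2 h at room temperature, fluorescence at 405 nm excitation, 460/530 nm emission.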

[18] = molecular target: Nuclear receptor subfamily 1 group I member 2 (Rattus norvegicus) (UniProt Q9R1A7); assay: Rat pregnane X receptor (rPXR) activation by small molecules, qHTS assay (AID 1346983); settings: rPXR luciferase reporter cells, One-Glo luminescence, 24 h; max activation: stronger effect = higher value; further: nearly all actives have a fitted effect of over 20% in size; further: potency means the concentration at half of the fitted maximal effect
Chain of Nuclear receptor subfamily 1 group I member 2 (Rattus norvegicus) (Q9R1A7 whole entry, looked up): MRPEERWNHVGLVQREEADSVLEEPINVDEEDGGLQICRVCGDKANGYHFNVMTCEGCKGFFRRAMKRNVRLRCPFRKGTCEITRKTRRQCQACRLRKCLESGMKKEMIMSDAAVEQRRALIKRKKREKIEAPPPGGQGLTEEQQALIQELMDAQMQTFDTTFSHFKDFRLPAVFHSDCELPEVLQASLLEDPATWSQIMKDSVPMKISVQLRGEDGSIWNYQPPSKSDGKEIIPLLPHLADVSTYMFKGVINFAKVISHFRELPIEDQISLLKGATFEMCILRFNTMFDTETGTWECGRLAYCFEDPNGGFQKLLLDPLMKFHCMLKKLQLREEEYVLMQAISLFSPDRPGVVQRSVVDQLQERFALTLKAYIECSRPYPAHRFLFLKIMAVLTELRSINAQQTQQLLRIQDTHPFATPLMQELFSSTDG
In short: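 Luminescent readout (One-Glo luciferase, 30 min room temperature) followed 24 hr compound treatment at 37 C of rPXR cells plated 2,000 per well and preincubated 5hr; qHTS format with compounds delivered in DMSO.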

[19] = molecular target: Nuclear receptor subfamily 1 group I member 2 (Homo sapiens) (UniProt O75469); assay: CYP3A4 induction through human pregnane X receptor (PXR) by small molecules, qHTS assay (AID 1346984); further: nearly all actives have a fitted effect of over 40% in size
In short: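 qHTS, concentration-response format: HepG2 DPX-2 line, PXR/CYP3A4-luc. Exposure 24 h, 37C. Substrate Luciferin-IPA 3uM final, 3 h. Detection One-Glo, 30 min RT.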
On the % scale 0 is the no-effect control and ±100 the full control effect.

CC(C)(Cl)[N+](=O)[O-]
inactive: Potency [1] | Potency [2] | Potency [3] | Potency [4] | Potency [5] | Potency [6] | Potency [7] | Potency [8] | Potency [9] | Potency [10] | Potency [11] | Potency [12]

CCOC(=O)COc1cc(-c2nn(C)c(OC(F)F)c2Cl)c(F)cc1Cl
inactive: Potency [1] | Potency [2] | Potency [13] | Potency [4] | Potency [14] | Potency [15] | Potency [5] | Potency [6] | Potency [8] | Potency [9] | Potency [10] | Potency [11] | Potency [12]

COC(=O)C(C)N(C(=O)Cc1ccccc1)c1c(C)cccc1C (stereo not given)
inactive: Potency [1] | Potency [2] | Potency [3] | Potency [4] | Potency [14] | Potency [15] | Potency [5] | Potency [6] | Potency [8] | Potency [9] | Potency [10] | Potency [11] | Potency [12]
active: Potency [16] 10.9 µM

CCCN(CCCl)c1c([N+](=O)[O-])cc(C(F)(F)F)cc1[N+](=O)[O-]
active: Potency [16] 21.7 µM
inactive: Potency [1] | Potency [2] | Potency [13] | Potency [4] | Potency [14] | outcome [17] | Potency [15] | Potency [5] | Potency [6] | Potency [7] | Potency [8] | Potency [9] | Potency [10] | Potency [11] | Potency [12]

CC(=O)c1cc2c(cc1C)C(C)(C)C(C)CC2(C)C (stereo not given)
inactive: Potency [1] | Potency [2] | Potency [3] | Potency [4] | outcome [17] | Potency [15] | Potency [5] | Potency [6] | Potency [11] | Potency [12]

c1cc2ccc3cccc4ccc(c1)c2c34
active: Potency [13] 28.6 µM | Potency [16] 25.5 µM
inactive: Potency [1] | Potency [2] | Potency [14] | outcome [17] | Potency [5] | Potency [6] | Potency [7] | Potency [9] | Potency [11] | Potency [12]

OCCCBr
inactive: Potency [1] | Potency [2] | Potency [4] | outcome [17] | Potency [5] | Potency [6] | Potency [7] | Potency [8] | Potency [9] | Potency [16] | Potency [12]

CCOP(=O)(OCC)O/C(=C/Cl)c1ccc(Cl)cc1Cl
active: Potency [16] 4.86 µM | Potency [18] 14.1 µM
inactive: Potency [1] | Potency [2] | Potency [3] | Potency [4] | outcome [17] | Potency [15] | Potency [5] | Potency [7] | Potency [19]

CCCC(Cn1cncn1)c1ccc(Cl)cc1Cl (stereo not given)
active: Potency [16] 24.3 µM
inactive: Potency [1] | Potency [2] | Potency [4] | Potency [14] | outcome [17] | Potency [15] | Potency [7] | Potency [9] | Potency [11] | Potency [12]

COc1nn(CSP(=S)(OC)OC)c(=O)s1
active: Potency [16] 54.5 µM | Potency [11] 69.6 µM
inactive: Potency [1] | Potency [2] | Potency [4] | Potency [14] | outcome [17] | Potency [15] | Potency [5] | Potency [6] | Potency [7] | Potency [12]

CO/N=C(/C(=O)OC)c1ccccc1COc1ccccc1C
inactive: Potency [1] | Potency [2] | Potency [3] | Potency [4] | Potency [15] | Potency [5] | Potency [7] | Potency [9] | Potency [11] | Potency [12]
active: Potency [8] 2.73 µM | Potency [16] 8.63 µM

O=C(O)C1(c2ccc3c(c2)OC[C@H](Cc2ccc(-c4ccccc4)cc2)[C@H]3O)CCCC1
inactive: Potency [1] | Potency [2] | Potency [4] | Potency [14] | Potency [7] | Potency [9] | Potency [11] | Potency [12]

O=C1c2ccccc2C(=O)C1C(=O)C(c1ccccc1)c1ccccc1
inactive: Potency [1] | Potency [2] | Potency [13] | Potency [4] | outcome [17] | Potency [6] | Potency [7] | Potency [9] | max activation [18] -0.238% | Potency [19] | Potency [11] | Potency [12]

O=Cc1ccc(Cl)cc1Cl
inactive: Potency [1] | Potency [2] | Potency [13] | Potency [4] | Potency [14] | outcome [17] | Potency [5] | Potency [6] | Potency [7] | Potency [8] | Potency [9] | Potency [10] | Potency [16] | Potency [11] | Potency [12]

CC(C)N(C(=O)COc1nnc(C(F)(F)F)s1)c1ccc(F)cc1
active: Potency [11] 39.9 µM
inactive: Potency [1] | Potency [2] | Potency [3] | Potency [4] | outcome [17] | Potency [6] | Potency [7] | Potency [8] | Potency [9] | Potency [10] | Potency [12]

COCCOCCO
inactive: Potency [1] | Potency [2] | Potency [6] | Potency [7] | Potency [9] | Potency [10] | Potency [11] | Potency [12]
active: Potency [16] 27.3 µM

From PubChem BioAssay (Tox21)
